Test [1] in a line: binders of probe aFSTL3 on microarray, primary screen, stem cell growth factor project, biochemical, small-molecule microarray, fluorescence 635/667 (AID 1064).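 Also: measures binding of the biotinylated anti-FSTL3 antibody to printed compounds.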 As to conditions: higher = more signal.
A short description of test [2]: binders from COS7 lysate, DM2A8 probe, primary screen, torsin A project, cell lysate, small-molecule microarray, fluorescence 635/667 (AID 1065). As to conditions: higher = more signal, COS7 lysate expressing mutant human TOR1A.
Test [3] in a line: binders of probe aFGF2 on microarray, primary screen, stem cell growth factor project, biochemical, small-molecule microarray, fluorescence 635/667 (AID 1067).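 Also: measures binding of biotinylated aFGF2 protein to printed compounds on slides; z-score merges feature fluorescence and signal-to-noise across triplicate slides.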 The settings on record: higher = more signal.
A short description of test [4]: binders of probe aFGF10 on microarray, primary screen, stem cell growth factor project, biochemical, small-molecule microarray, fluorescence 635/667 (AID 1071).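 Also: score merges 667 nm spot intensity and signal to noise from triplicate slides.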 The settings on record: higher = more signal.
The target of test [5] is Neurogenic locus notch homolog protein 2 (Homo sapiens) (UniProt Q04721). The test can be described thus: Notch2 binders on small-molecule microarrays, primary screen, biochemical, small-molecule microarray, 635 nm fluorescence, stem cell growth factors (AID 1073). As to conditions: Notch2 binding, higher = more signal.
Test [6] has as its target Pro-neuregulin-1, membrane-bound isoform (Homo sapiens) (UniProt Q02297). The test is described as follows: NRG1 binders on small-molecule microarrays, primary screen, psychiatric disease protein project, biochemical, small-molecule microarray, fluorescence 635/667 (AID 1075).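 Also: score combines 667 nm spot fluorescence with signal to noise.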 As to conditions: NRG1 binding, 635 nm fluorescence, higher = more signal.
Test [7] relates to Neuregulin-1 EGF-like domain. The test is described as follows: binders of neuregulin-1 EGF-like domain, primary screen, biochemical, small-molecule microarray, 635 nm fluorescence (AID 1081).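 Also: binding of the protein to compounds printed on small-molecule microarray slides.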 The settings on record: small-molecule microarray binding, higher = more signal.
Test [8] is described as follows: FRG1 promoter luciferase signal modulators, primary screen, FRG1 inhibition for FSHD, cell-based, C2C12 myotubes, firefly/Renilla luciferase, luminescence (AID 1084). As to conditions: higher = more signal, called active from +8 up or from −8 down.
Test [9] is described as follows: binders of probe aFST on microarray, primary screen, stem cell growth factor project, biochemical, small-molecule microarray, fluorescence 635/667 (AID 1086).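 Also: score merges 667 nm fluorescence with signal-to-noise of each printed compound spot.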 As to conditions: higher = more signal.
Test [10] can be described thus: binders of probe aHhip on microarray, primary screen, stem cell growth factor project, biochemical, small-molecule microarray, fluorescence 635/667 (AID 1087).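 Also: score merges spot fluorescence at 667nm with spot signal to noise ratio.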 The settings on record: higher = more signal.

The source made the active and inactive calls.

Pro-neuregulin-1, membrane-bound isoform (Homo sapiens), sequence (Q02297 whole entry, looked up, the tested form may be a part, canonical isoform): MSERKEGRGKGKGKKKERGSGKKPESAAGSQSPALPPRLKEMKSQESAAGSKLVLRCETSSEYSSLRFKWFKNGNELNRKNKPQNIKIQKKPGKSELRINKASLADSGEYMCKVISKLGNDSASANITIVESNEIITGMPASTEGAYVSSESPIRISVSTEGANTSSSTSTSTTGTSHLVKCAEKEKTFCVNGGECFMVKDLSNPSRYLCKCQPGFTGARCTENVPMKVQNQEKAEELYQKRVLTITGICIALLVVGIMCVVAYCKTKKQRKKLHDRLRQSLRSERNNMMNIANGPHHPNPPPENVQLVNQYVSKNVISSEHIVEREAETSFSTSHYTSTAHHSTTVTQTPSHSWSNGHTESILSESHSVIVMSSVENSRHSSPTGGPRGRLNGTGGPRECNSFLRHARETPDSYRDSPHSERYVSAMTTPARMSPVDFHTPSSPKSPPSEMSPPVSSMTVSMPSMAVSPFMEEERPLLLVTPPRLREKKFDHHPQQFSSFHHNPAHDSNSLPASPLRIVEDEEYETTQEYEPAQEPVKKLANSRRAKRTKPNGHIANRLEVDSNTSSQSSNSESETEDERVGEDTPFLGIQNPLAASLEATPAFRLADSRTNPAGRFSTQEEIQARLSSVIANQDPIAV
Neurogenic locus notch homolog protein 2 (Homo sapiens), sequence (Q04721 whole entry, looked up, canonical isoform): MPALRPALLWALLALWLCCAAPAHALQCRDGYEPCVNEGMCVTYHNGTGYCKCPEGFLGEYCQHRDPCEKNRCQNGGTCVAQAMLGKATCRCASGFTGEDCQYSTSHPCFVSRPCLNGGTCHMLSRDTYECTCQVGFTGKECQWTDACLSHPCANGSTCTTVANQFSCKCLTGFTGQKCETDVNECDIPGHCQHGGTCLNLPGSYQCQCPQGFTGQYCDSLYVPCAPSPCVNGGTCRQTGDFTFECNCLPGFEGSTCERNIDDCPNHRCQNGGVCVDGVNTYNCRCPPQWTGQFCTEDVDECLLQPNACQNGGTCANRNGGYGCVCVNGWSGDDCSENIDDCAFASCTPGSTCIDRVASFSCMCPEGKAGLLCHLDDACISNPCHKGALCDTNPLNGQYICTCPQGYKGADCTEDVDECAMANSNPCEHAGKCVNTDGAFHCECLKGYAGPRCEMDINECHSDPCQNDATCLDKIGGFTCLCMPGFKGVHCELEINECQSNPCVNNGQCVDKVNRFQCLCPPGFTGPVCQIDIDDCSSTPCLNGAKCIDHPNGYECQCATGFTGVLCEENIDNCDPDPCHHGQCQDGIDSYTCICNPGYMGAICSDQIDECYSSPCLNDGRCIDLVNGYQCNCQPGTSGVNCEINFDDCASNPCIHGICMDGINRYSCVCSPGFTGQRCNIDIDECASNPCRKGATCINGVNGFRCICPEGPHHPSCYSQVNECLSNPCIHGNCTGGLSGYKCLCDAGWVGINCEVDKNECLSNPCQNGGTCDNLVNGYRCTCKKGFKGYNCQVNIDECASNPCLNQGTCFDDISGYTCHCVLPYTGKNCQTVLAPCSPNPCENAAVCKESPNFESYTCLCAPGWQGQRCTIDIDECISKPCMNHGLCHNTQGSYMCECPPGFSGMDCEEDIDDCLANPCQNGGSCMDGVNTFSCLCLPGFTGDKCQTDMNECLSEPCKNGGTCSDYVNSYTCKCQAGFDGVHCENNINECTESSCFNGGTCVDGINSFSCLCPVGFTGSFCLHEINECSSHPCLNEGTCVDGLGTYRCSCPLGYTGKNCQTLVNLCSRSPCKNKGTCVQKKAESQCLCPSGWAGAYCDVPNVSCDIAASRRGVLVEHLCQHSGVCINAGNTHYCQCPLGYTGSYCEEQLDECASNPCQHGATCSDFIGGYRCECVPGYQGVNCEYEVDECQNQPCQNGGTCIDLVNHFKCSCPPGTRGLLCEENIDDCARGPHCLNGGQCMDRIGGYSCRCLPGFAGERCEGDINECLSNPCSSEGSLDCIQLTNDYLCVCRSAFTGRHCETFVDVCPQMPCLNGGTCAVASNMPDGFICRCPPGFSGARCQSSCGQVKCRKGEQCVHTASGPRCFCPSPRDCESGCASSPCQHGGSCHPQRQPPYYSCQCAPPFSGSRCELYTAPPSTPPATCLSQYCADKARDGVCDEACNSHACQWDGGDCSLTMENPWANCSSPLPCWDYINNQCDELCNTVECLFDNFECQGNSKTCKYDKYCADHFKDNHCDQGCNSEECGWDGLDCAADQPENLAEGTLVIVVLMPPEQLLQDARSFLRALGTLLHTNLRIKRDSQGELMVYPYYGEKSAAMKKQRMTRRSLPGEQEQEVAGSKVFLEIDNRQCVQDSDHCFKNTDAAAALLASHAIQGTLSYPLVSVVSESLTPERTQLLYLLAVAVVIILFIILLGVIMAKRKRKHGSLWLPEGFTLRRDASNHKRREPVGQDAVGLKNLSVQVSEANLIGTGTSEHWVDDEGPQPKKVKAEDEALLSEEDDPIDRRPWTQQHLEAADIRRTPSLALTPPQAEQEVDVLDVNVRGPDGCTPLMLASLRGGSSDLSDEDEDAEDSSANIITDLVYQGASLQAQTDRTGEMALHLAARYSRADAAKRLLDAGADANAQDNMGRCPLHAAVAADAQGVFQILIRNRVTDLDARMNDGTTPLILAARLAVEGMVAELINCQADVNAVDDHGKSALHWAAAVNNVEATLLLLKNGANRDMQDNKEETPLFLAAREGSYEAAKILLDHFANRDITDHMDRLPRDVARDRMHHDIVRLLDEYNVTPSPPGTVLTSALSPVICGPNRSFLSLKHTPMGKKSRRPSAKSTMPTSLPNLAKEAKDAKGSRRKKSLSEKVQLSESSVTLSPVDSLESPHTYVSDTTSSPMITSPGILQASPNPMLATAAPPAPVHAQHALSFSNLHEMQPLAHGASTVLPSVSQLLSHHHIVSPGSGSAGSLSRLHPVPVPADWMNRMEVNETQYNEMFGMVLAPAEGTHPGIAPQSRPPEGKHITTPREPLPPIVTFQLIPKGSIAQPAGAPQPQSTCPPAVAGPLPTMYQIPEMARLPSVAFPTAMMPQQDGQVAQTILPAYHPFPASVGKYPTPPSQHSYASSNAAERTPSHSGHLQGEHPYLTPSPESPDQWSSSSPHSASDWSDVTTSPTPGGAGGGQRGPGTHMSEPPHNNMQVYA

In the case of `CC(C)C[C@H]1NC(=O)[C@H](Cc2ccccc2)NC(=O)[C@@]23C(=O)N[C@@H](Cc4ccccc4)C2[C@H](C)[C@@]2(C)O[C@H]2C3/C=C/C/C=C\CNC1=O` (stereo not given in full), the composite z-score in test [1] was -0.263; in test [2], 0.919; in test [3], -0.116; in test [4] it was 0.461; in test [5] it was 0.777; in [6], 1.03. Moreover, the composite z-score in [7] turned out to be 1.05; in test [9], 0.089; in test [10] it was 0.0626. Moreover, the z-score in test [8] is 2.48 (inactive).

For `C=CCNC(=O)[C@H]1[C@@H]2C(=O)O[C@@H](c3ccccc3)[C@@H](c3ccccc3)N2[C@@H](c2ccccc2OCCO)[C@]12C(=O)N(C(=O)OCCOC)c1ccccc12`, the composite z-score in test [1] is 0.041; in [2], 0.3; in test [3], -0.0226; in test [4] it was 0.832; in [5], 0.716; in [6], 1.54. Moreover, the composite z-score is 1.13 in test [7], 0.186 in test [9] and 0.0623 in test [10]. Moreover, the z-score in test [8] is -2.27 (inactive).

As for `Cc1ccc(F)cc1S(=O)(=O)N[C@@H]1CCN(Cc2ccc3[nH]ccc3c2)C1`, the composite z-score is -0.0434 in test [1]; 0.216 in [2]; -0.0717 in test [3]; 0.652 in [4]; 0.523 in test [5]; 0.91 in test [6]. In addition, the values for the composite z-score in test [7], in test [9] and in test [10] were 0.563, 0.356 and -0.134, respectively. The z-score in [8] was -3.16 (inactive).

`COCCOC(=O)N1C(=O)[C@@]2(c3cc(C#CC4=CCCCC4)ccc31)[C@H](C(=O)N1CCN(c3ncccn3)CC1)[C@H]1C(=O)O[C@H](c3ccccc3)[C@H](c3ccccc3)N1[C@@H]2c1ccccc1OCCO`: the composite z-score in [1] is -0.285; in [2] it was 0.943; in [3], 0.0346; in [4], 0.616; in test [5], 0.793; in [6], 0.591. Besides, the values for the composite z-score in test [7], in test [9] and in test [10] were 1.15, 0.636 and -0.0237, respectively. Besides, in [8], the z-score was 1.45 (inactive).

On to `COCCOC(=O)N1C(=O)[C@@]2(c3cc(C#CCCO)ccc31)[C@H](c1ccccc1OCCO)N1[C@H](c3ccccc3)[C@H](c3ccccc3)OC(=O)[C@H]1[C@@H]2C(=O)N1CCc2cc(OC)c(OC)cc2C1`, for which the composite z-score was 0.071 in [1]; 0.827 in test [2]; 0.022 in test [3]; 1.04 in test [4]; 1.04 in [5]; 1.21 in test [6]. In addition, the composite z-score was determined as 1.17 in test [7], 0.505 in test [9] and 0.0373 in test [10]. In addition, the z-score in test [8] is -1.4 (inactive).

For the molecule `CCCCC(O)C1C=CC2C(=O)N(C)C(=O)C2N1Nc1ccccc1` (stereo not given), the composite z-score is 0.645 in test [1]; 0.0873 in test [2]; -0.0778 in test [3]; 0.435 in [4]; 0.762 in test [5]; 1.76 in test [6]. Besides, the results for the composite z-score in test [7], in [9] and in test [10] were 1.25, 0.632 and 0.128, respectively. Further, the z-score in test [8] was 1.63 (inactive).

Turning to `COc1ccc(C#Cc2ccc3c(c2)[C@]2(C(=O)N3)[C@H](c3ccc(OCCO)cc3)N3[C@H](c4ccccc4)[C@H](c4ccccc4)OC(=O)[C@H]3[C@@H]2C(=O)O)cc1`, the composite z-score is -0.302 in [1]; 0.478 in [2]; 0.0296 in test [3]; 1.12 in [4]; 1.34 in [5]; 0.343 in [6]. Further, the composite z-score is 1.25 in test [7], 0.29 in test [9] and -0.0454 in test [10]. For the same molecule, in test [8], the z-score is 0.373 (inactive).

For the molecule `Cc1ccc(S[C@]2(C(=O)NC3CC3)CC(=O)N(Cc3cc(C(F)(F)F)cc(C(F)(F)F)c3)[C@@H]2c2ccc(CO)cc2I)cc1`, the composite z-score in [1] is 0.385; in [2], 1.11; in test [3], 0.21; in test [4], 0.0945; in [5], -0.262; in [6], 0.212. Moreover, the composite z-score in test [7] was 1.27; in test [9], 0.457; in test [10] it was -0.494. For the same molecule, the z-score in test [8] was 0.528 (inactive).

As to `COCCOC(=O)N1C(=O)[C@@]2(c3ccccc31)[C@H](C(=O)N1CCCCCCC1)[C@H]1C(=O)O[C@H](c3ccccc3)[C@H](c3ccccc3)N1[C@@H]2c1ccc(O)cc1`, the composite z-score in test [1] stood at 3.89; in [2] it was 1.42; in test [3], 0.904; in [4], 0.559; in test [5], 1.08; in test [6], 1.59. For the same molecule, the composite z-score in test [7] was determined as 1.15; in test [9] it was 3.43; in test [10] it was 3.37. Moreover, in [8], the z-score was -1.43 (inactive).

Regarding `C=CCC(OC(C)=O)[C@@H]1[C@@H](N(Cc2ccc(-c3cccc(C(F)(F)F)c3)o2)C(=O)Cc2ccc(F)cc2)c2cc(OCCCO)ccc2N1C(=O)c1ccc2ccccc2n1` (stereo not given in full), the composite z-score in [1] was -0.019; in [2] it was 0.193; in test [3], -0.106; in [4], -0.321; in test [5], -0.848; in test [6], -0.114. Besides, the composite z-score in test [7] was -0.533; in test [9], 0.0974; in [10], 0.235. Also, the z-score in test [8] is 0.01 (inactive).

Consider `Cc1ccc(S(=O)(=O)N2[C@@H](c3ccccc3)C(C(=O)O)=CC[C@H]2c2ccc(C#N)cc2)cc1`, for which the composite z-score in test [1] is 0.163; in test [2], -0.198; in [3] it was 0.0624; in test [4], 1.07; in test [5], 1.39; in test [6], 1.72. The composite z-score is 0.808 in test [7], 0.538 in test [9] and -0.265 in [10]. Further, the z-score in test [8] was -3.73 (inactive).

Take `C=C(COC)/C(=C/C[C@@H](OC(C)=O)c1ccccc1OCCO)c1cc(C(=O)OC)ccc1OC`: the composite z-score was 0.0503 in [1]; 0.377 in test [2]; -0.116 in [3]; 0.785 in test [4]; -0.216 in [5]; 1.48 in [6]. For the same molecule, the composite z-score in [7] is 1.09; in test [9] it was 0.0581; in [10], -0.374. Further, the z-score in test [8] is -0.657 (inactive).

On to `CCCCCN1CC=CC23O[C@@H]4C=CCOC(=O)[C@@H]4[C@H]2C(=O)N(CCCCCO)[C@@H]3C1=O` (stereo not given in full), for which the composite z-score in [1] was 0.346; in [2] it was 1.8; in test [3], -0.113; in test [4] it was -1.11; in test [5], -1.26; in [6], -0.48. Besides, the composite z-score in test [7] is 1.29; in test [9], -0.883; in test [10] it was -0.261. Also, the z-score in test [8] is 0.391 (inactive).

Consider `CC1(C)OC[C@@]23C=C(Br)[C@@H](C[C@H]12)[C@@]1(CO1)C3=O`, for which the composite z-score in [1] is -0.401; in test [2], 0.374; in test [3] it was -0.105; in test [4], 0.403; in test [5], 0.517; in test [6], 0.146. The composite z-score in test [7] is 0.149; in [9], 0.0965; in [10], -0.0423. Also, the z-score in test [8] is -0.468 (inactive).

Regarding `CC(=O)c1ccc(C(O)C2C=CC3C(=O)N(C)C(=O)C3N2NC(=O)OC(C)(C)C)cc1` (stereo not given), the composite z-score came to 0.301 in [1]; 0.169 in test [2]; 0.152 in test [3]; 1.13 in test [4]; 1.61 in test [5]; 2.11 in test [6]. Besides, the composite z-score in test [7] was 1.35; in test [9] it was 0.948; in test [10], -0.154. In addition, in test [8], the z-score was 0.929 (inactive).

For `CCCCC(O)C1C=CC2C(=O)NC(=O)C2N1Nc1ccccn1` (stereo not given), the composite z-score was -0.197 in test [1]; -0.0611 in [2]; -0.0691 in [3]; 0.329 in [4]; 0.949 in [5]; 0.699 in [6]. Further, the composite z-score is 0.683 in test [7], 0.0344 in test [9] and -0.128 in test [10]. In [8], the z-score is 0.86 (inactive).

The values are drawn from PubChem BioAssay.
